IL-1B inflam inh – blocks inflammasome-driven IL-1 beta release; activity change, % at 57.5 µM; 360,000 tested, 4.7% active; THP-1 LPS/ATP IL-1B secretion, AlphaLISA, 16 h; active compounds read low; AID 743279; in the data active = activity change below about -50%; inconclusive = mostly about -30% to -49%
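THP-1 cells pretreated 1 hr with compounds (up to 57.5 uM final), then stimulated with LPS (250 ng/mL final) plus ATP (1.25 mM final); secreted IL-1B measured by AlphaLISA after 16 hr, decreased signal indicating inhibition.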
VP16 counter – Gal4-VP16 reporter inhibition counter-screen | Drosophila S2 Gal4-VP16 UAS-luciferase, luminescence, 20 h | Potency, µM (highest dose often 53.6 µM), hits mostly inhibitors | 310,000 tested, 3.5% active | AID 2546;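 note: Gal4-VP16 expression switched on by copper sulfate through the metallothionein promoter; nearly all actives have a fitted effect of over 50% in size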
TDP1 cell CPT – growth inhibition of DT40 Tdp1-/-;hTDP1 cells with camptothecin (screen for TDP1 inhibitors); 420,000 tested, 12% active; chicken DT40 Tdp1-/-;hTDP1 cells + 20 nM CPT, ATP luminescence, 48 h; Potency, µM (doses to about 46.2 µM), hits mostly inhibitors; note: nearly all actives have a fitted effect of over 55% in size
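Chicken DT40 Tdp1-/- cells complemented with human TDP1, 400 cells/well, exposed to compounds plus 20 nM camptothecin for at least 48 h at 37 C; viability read as ATP content by CellTiter-Glo luminescence.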
RORgamma inh – ROR gamma (mouse) transcription inhibition; Drosophila S2 Gal4-RORgamma UAS-luciferase reporter, 20 h; 310,000 tested, 5.4% active; Potency, µM (titrated, usually from 53.6 µM), actives largely listed as inhibitors; AID 2551; P51450; note: nearly all actives have a fitted effect of over 60% in size
Target sequence (P51450 whole entry, looked up, the tested form may be a part): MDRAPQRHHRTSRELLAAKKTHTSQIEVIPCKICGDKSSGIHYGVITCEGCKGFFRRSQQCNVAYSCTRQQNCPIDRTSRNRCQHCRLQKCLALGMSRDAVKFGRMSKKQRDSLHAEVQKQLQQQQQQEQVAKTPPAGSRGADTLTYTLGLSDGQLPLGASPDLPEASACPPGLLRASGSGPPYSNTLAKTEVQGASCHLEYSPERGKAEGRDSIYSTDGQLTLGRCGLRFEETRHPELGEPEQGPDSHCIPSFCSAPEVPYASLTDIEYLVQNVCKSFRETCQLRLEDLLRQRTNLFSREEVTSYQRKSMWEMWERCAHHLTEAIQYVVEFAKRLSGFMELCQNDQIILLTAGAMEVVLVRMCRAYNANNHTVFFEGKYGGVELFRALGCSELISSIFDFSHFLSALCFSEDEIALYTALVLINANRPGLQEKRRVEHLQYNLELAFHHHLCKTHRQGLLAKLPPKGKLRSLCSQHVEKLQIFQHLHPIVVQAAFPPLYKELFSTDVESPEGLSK
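Read-out: Photinus luciferase luminescence; inhibitors lower reporter signal. Insect Schneider cells with Gal4-ROR gamma fusion under metallothionein promoter, UAS reporter; 700 uM final copper sulfate induction, 20 hr, ambient temperature.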
TDP1 cell noCPT – qHTS for Inhibitors of human tyrosyl-DNA phosphodiesterase 1 (TDP1): qHTS in cells in absence of CPT. DT40 Tdp1-/- hTDP1 cells, no CPT, ATP luminescence, 48 h. Potency, µM (top dose mostly 46.2 µM), usual class: inhibitors. 420,000 tested, 15% active. AID 686978, 2013; note: nearly all actives have a fitted effect of over 55% in size
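Compound effects on proliferation are scored in DT40 Tdp1-/-;hTDP1 cells in the absence of CPT. ATP levels (CellTiter-Glo luminescence) are recorded after a ≥48 hr, 37 °C incubation.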
LDHA inh – inhibitors of human lactate dehydrogenase A | P00338 | purified LDHA, NADH/diaphorase-resazurin fluorescence; active compounds read low | activity change, % (values are at about 110 or 230 µM) | 480,000 tested, 0.15% active; in the data active = activity change below about -30%; inconclusive = mostly about -25% to -30%
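Human LDH5 at 2 nM final in Tris HCl pH 7.4 with 0.06 mM NADH and 0.2 mM pyruvate, reacted 5 minutes at room temperature. Remaining NADH coupled via diaphorase/resazurin; resorufin fluorescence read at 0 and 20 minutes, normalized to enzyme-free and DMSO wells.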
Numbers stand for hits; . = inactive; ? = inconclusive; / = no result shown. Most compounds without a hit are left out; they make up all but 18% or so of the library. Unless noted, calls come from the whole dose curve; as a rule, active = well fitted curve in the direction sought with a large enough effect; inconclusive = small, poorly fitted or top-dose-only effect, or another doubt; inactive = no such curve, though single readings can be large; an effect the other way counts as inactive or inconclusive.

SMILES | IL-1B inflam inh | VP16 counter | TDP1 cell CPT | RORgamma inh | TDP1 cell noCPT | LDHA inh
CC12CCC(C(=O)N3CCN(C(c4ccccc4)c4ccccc4)CC3)(OC1=O)C2(C)C (stereo unspecified) | . | . | ? | . | 18.4µM | .
CCc1c(C)nc2ncnn2c1Nc1ccc(C)c(C)c1 | . | . | 23.1µM | . | ? | .
COc1ccc(/C=C2\SC(=O)N(CCC(=O)N3CCCCC3)C2=O)cc1OC | . | . | . | . | ? | .
CCOC(=O)c1ccc(NC(=S)Nc2ccc(Cl)cn2)cc1 | . | 8.91µM | ? | 2.24µM | . | .
NNC(=O)CNC(c1ccccc1)c1cc(Br)ccc1NC(=O)c1cccc(Cl)c1 (stereo unspecified) | . | . | ? | . | ? | .
Cc1cc(C(=O)NC2CCCCC2C)c2ccccc2n1 (stereo unspecified) | . | . | . | . | . | .
CCOC(=O)C1CCCN(C(=O)COc2ccc(S(=O)(=O)N3CCOCC3)cc2)C1 (stereo unspecified) | -75 | / | . | / | . | .
O=[N+]([O-])c1ccc(N2CCN(Cc3cccc([N+](=O)[O-])c3)CC2)cc1 | -62 | . | ? | ? | 4.1µM | .
CCC(=O)c1ccc(OCC(=O)Nc2cc(S(=O)(=O)N3CCCCC3)ccc2N2CCN(CC)CC2)cc1 | . | / | ? | / | 18µM | .
Cc1[nH]c2ccc(-c3n[nH]c(=S)n3Cc3ccccc3)cc2c1C | -57.1 | . | 23.1µM | 10µM | 16.4µM | .
COc1cc(OC)cc(C(=O)NC(=S)Nc2ccc(N3CCCC3)cc2)c1 | . | ? | 14.6µM | 3.16µM | 8.2µM | .
CC(=O)c1ccc(OCc2coc(-c3cccc(F)c3)n2)cc1 | / | / | / | / | / | .
CCc1ccc(NC(=O)CSc2nc3ncccc3[nH]2)cc1 | / | / | ? | / | 13µM | .
COc1ccc(N2Cc3nc(=O)n(CC(=O)NCc4ccccc4)n3C2=O)cc1 | / | / | / | / | / | .
COc1ccc(C(=O)c2cc([N+](=O)[O-])ccc2N2CCCC2)cc1 | . | . | 3.3µM | . | 5.2µM | .
Cc1ccc(CN(C)CC(=O)NC(C)c2ccc(C)c(C)c2)o1 (stereo unspecified) | / | / | / | / | / | .
CC1CCc2nc(/C(C#N)=C\c3ccco3)sc2C1 (stereo unspecified) | / | / | / | / | / | .
CCC1CCCCN1c1nc2c(C=O)c(C)nn2c2ccccc12 (stereo unspecified) | . | . | 21µM | ? | 16µM | .
Cc1c2cnccc2c(C)c2c1oc1ccccc12 | -73 | / | ? | / | 23µM | .
COC(=O)c1c2c(c3ccccc3c1-c1ccccc1)OC(c1ccc(OC)cc1)(c1ccc(OC)cc1)C=C2 | / | / | / | / | / | .
N#C/C(=C\c1ccc[nH]1)C(=O)Nc1ccccc1F | . | . | . | . | . | .
CCOc1cccc(/C=N/NC(=O)c2ccc3c(c2)OCCO3)c1O | . | 0.631µM | 2.59µM | 0.398µM | 4.11µM | .
O=C(CCNS(=O)(=O)/C=C/c1ccccc1)Nc1cc(Cl)cc(Cl)c1 | / | / | / | / | / | .
O=S(=O)(Nc1cc(C(F)(F)F)ccc1N1CCOCC1)c1ccc2ccccc2c1 | ? | . | 16.4µM | . | ? | .
Cc1cc(C(=O)NNC(=S)NCc2ccccc2)no1 | . | / | . | / | . | .
SMILES | IL-1B inflam inh | VP16 counter | TDP1 cell CPT | RORgamma inh | TDP1 cell noCPT | LDHA inh
OC1c2c(F)cccc2N=C2CCCCN21 (stereo unspecified) | . | / | 8.2µM | / | ? | .
CC(C)CCn1c(O)c(N=Nc2ccccn2)c2ccccc21 | . | 11µM | ? | 14µM | ? | .
Cn1c(=O)c(/C=C/c2ccccc2)nc2ccccc21 | . | . | ? | ? | 16.4µM | .
CC1=C(C(=O)N(C(C)C)C(C)C)CC(CC(=O)NC2CC2)C(=O)N1Cc1ccc(C(C)(C)C)cc1 (stereo unspecified) | . | / | ? | / | 29.1µM | .
CCOc1ccccc1Nc1nnc(SCC(=O)Nc2cccc(S(=O)(=O)NC3=NCCCCC3)c2)s1 | . | . | 23.1µM | . | 18.4µM | .
O=C(NCCOc1ccccc1Cl)C(=O)c1c[nH]c2ccccc12 | . | . | ? | . | ? | .
O=[N+]([O-])c1ccc(N/N=C/c2c[nH]c3ccccc23)c(S(=O)(=O)Nc2ccccc2Cl)c1 | / | / | / | / | / | .
CS(=O)c1ccc(C(=O)OCc2cc(Cl)c3c(c2)OCCCO3)cc1 (stereo unspecified) | / | / | / | / | / | .
CCc1ccc(CNCCN2CCCC2)cc1 | / | / | / | / | / | .
CCc1ccccc1N(C)S(=O)(=O)c1ccc(/C=C\c2onc(C)c2NC(=O)C2CC2)cc1 | / | / | / | / | / | .
CCC1c2ccsc2CCN1C(=O)/C=C/c1ccc(C)cc1 (stereo unspecified) | / | / | / | / | / | .
CC1CCN(c2nc3c(S(=O)(=O)c4ccc(Cl)cc4)nnn3c3ccsc23)CC1 | / | / | ? | / | 16.4µM | .
O=C(COc1ccc(Cl)cc1Cl)Nc1ccc(-c2ccc(N3CCOCC3)nn2)cc1 | . | / | . | / | ? | .
COc1ccc(OC)c(C2=NS(=O)(=O)N(C)C(C(=O)Nc3cccc(C(C)=O)c3)=C2)c1 | . | ? | 20.6µM | . | ? | .
CCOc1nc(NCCc2ccc(OC)c(OC)c2)nc(N2CCN(c3ccc(OC)cc3)CC2)n1 | . | . | . | . | . | .
O=C(Nc1cccc2ccccc12)c1ccco1 | . | / | . | / | . | .
Cn1c(=O)c(C(=O)c2ccccc2)nc2ccccc21 | . | . | . | . | . | .
Cc1nn(C)c(C)c1/C=N/N=C1\CCC2C3CCc4cc(O)ccc4C3CCC12C (stereo unspecified) | . | . | ? | . | 12µM | .
Cc1ccc(C(=O)NC(C)c2nc(-c3ccc(Cl)cc3)no2)cc1 (stereo unspecified) | / | / | / | / | / | .
COC(=O)CSc1[nH]c2ccccc2c1[N+](=O)[O-] | . | . | 18.4µM | . | . | .
COc1ccc(CCc2nc3ccccc3n2C(CCc2ccccc2)c2nc3ccccc3[nH]2)cc1 (stereo unspecified) | . | / | ? | / | ? | .
Cc1ccc(C2(C)NC(=O)N(CC(=O)N3CCN(S(=O)(=O)c4ccc(Cl)s4)CC3)C2=O)cc1 (stereo unspecified) | . | / | 20.6µM | / | ? | .
CCC(NC(=O)c1ccccc1NC(=O)c1ccccc1)C(=O)OC (stereo unspecified) | . | 6.31µM | ? | ? | ? | .
COc1cc(C(=O)Nc2ccc3oc(-c4ccccc4C)nc3c2)cc(OC)c1OC | / | / | / | / | / | .
